From PubChem BioAssay (Tox21)
“And” between values parts separate entries of the source, which are not always exact repeats. Identical values can stand only once. A number with no mark means an inactive call. Records with an inconclusive call do not appear. A call without a number means that no potency is given here. The source made the active and inactive calls. Unless noted, calls follow the shape of the dose curve; as a rule, active = well fitted curve in the direction sought with a large enough effect in the repeat runs; inconclusive = weak or mixed curves; inactive = no such curve, though single readings can be large; an effect the other way counts as inactive or inconclusive.

Legend:
[1] = qHTS assay to test for compound auto fluorescence at 535 nm (green) in HEK293 cells (AID 720680)
[2] = qHTS assay to test for compound auto fluorescence at 460 nm (blue) in HEK293 cell free culture (AID 720681); also: potency is read from the fitted curve at half-maximal effect
In short: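 Blue fluorescence (Ex 405/Em 460 nm, triamterene-equivalent) was read immediately after pin transfer of compound or DMSO into medium (DMEM, 10% FBS) without cells.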

[3] = qHTS assay to test for compound auto fluorescence at 535 nm (green) in HEK293 cell free culture (AID 720682)
In short: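 Green-channel intensity (Ex/Em 485/535 nm) was recorded from compound-treated wells containing only DMEM with 10% FBS. Fluorescein provided the equivalency standard.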

[4] = qHTS assay to test for compound auto fluorescence at 590 nm (red) in HEK293 cell free culture (AID 720683)
In short: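 Red-channel autofluorescence of compounds in culture medium (DMEM, 10% FBS), no cells, measured at 540/590 nm. Rose Bengal sodium is the reference fluorophore for equivalence.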

[5] = qHTS assay to test for compound auto fluorescence at 590 nm (red) in HepG2 cell free culture (AID 720684)
In short: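 No cells present: MEM + 10% FBS only. Compound pinned in, red label read (540/590 nm). Activity = fluorescence equivalent to Rose Bengal sodium.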

[6] = qHTS assay to test for compound auto fluorescence at 460 nm (blue) in HepG2 cell free culture (AID 720685); also: potency is read from the fitted curve at half-maximal effect
In short: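 Cell-free plates of MEM plus 10% FBS received 23 nL compound or DMSO vehicle; blue-channel (405/460 nm) intensity scored against triamterene as reference fluorophore.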

[7] = qHTS assay to test for compound auto fluorescence at 535 nm (green) in HepG2 cell free culture (AID 720686)
[8] = qHTS assay to test for compound auto fluorescence at 460 nm (blue) in HepG2 cells (AID 720687); also: potency is read from the fitted curve at half-maximal effect
In short: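 Blue-channel autofluorescence (Ex/Em 405/460 nm, triamterene-equivalent) was measured after 1 hr compound exposure at 37 C, 5% CO2. Cells were HepG2, plated overnight at 37 C in MEM plus 10% FBS.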

[9] = molecular target: Glucocorticoid receptor (Homo sapiens) (UniProt P04150); assay: qHTS assay to identify small molecule agonists of the glucocorticoid receptor (GR) signaling pathway (AID 720691; active = well fitted activation curve with a large enough effect in the signal ratio in the repeat runs, not every such curve was filed as active; the % refers to the signal ratio); conditions: GR-bla HeLa, beta-lactamase reporter ratio, 18 h; activation: at 62.4 µM (top of the series)
Sequence of Glucocorticoid receptor (Homo sapiens) (P04150 whole entry, looked up): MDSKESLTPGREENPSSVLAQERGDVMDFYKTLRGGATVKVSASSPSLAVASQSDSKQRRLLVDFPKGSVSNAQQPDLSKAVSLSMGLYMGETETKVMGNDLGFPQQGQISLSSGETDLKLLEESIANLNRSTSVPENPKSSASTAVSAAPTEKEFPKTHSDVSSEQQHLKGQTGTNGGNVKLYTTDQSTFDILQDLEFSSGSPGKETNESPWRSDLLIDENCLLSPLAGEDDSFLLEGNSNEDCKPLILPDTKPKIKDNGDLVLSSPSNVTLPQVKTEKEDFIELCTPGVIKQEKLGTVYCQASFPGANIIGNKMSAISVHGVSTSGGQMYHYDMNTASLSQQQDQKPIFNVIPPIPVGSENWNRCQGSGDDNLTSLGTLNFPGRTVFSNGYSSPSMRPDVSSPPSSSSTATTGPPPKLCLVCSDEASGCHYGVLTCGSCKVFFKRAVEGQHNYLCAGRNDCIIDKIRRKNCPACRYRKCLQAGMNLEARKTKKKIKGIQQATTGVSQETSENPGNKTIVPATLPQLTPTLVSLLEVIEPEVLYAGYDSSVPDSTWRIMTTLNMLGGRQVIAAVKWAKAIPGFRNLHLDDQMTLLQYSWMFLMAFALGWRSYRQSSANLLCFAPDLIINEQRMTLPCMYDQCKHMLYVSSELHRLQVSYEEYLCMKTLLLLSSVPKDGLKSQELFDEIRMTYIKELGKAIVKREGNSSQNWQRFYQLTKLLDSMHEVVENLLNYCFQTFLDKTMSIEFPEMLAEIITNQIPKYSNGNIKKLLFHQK
In short: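 Compounds in DMSO, alongside positive controls, were added to GR-bla HeLa reporter cells and incubated 18 h at 37 C; GRE-driven beta-lactamase was detected by fluorescence after 2 h with FRET substrate at room temperature.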

[10] = molecular target: Glucocorticoid receptor (Homo sapiens) (UniProt P04150); assay: qHTS assay to identify small molecule antagonists of the glucocorticoid receptor (GR) signaling pathway (AID 720692; active = well fitted inhibition curve with a large enough effect in the signal ratio in the repeat runs, not every such curve was filed as active; the % refers to the signal ratio)
In short: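 In a 1536-well cell format, compounds were added 4 h after seeding GR-bla HeLa cells, together with dexamethasone at 5 nM final; reporter activity was measured by FRET-substrate fluorescence following 18 h at 37 C.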

[11] = qHTS assay to identify small molecule antagonists of the glucocorticoid receptor (GR) signaling pathway - cell viability counter screen (AID 720693); also: nearly all actives have a fitted effect of over 55% in size
[12] = qHTS assay for identifying genotoxic compounds that show differential cytotoxicity against isogenic chicken DT40 cell lines with known DNA damage response pathways - wild type cell line (AID 743012); also: nearly all actives have a fitted effect of over 60% in size; also: potency is read from the fitted curve at half-maximal effect
In short: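 Viability of DNA repair-proficient chicken DT40 cells was assessed by CellTiter-Glo luminescence following 40 h compound exposure at 37 C/5% CO2.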

[13] = qHTS assay for identifying genotoxic compounds that show differential cytotoxicity against isogenic chicken DT40 cell lines with known DNA damage response pathways - Rev3 mutant cell line (AID 743014); also: nearly all actives have a fitted effect of over 55% in size; also: potency is read from the fitted curve at half-maximal effect
[14] = qHTS assay for identifying genotoxic compounds that show differential cytotoxicity against isogenic chicken DT40 cell lines with known DNA damage response pathways - Rad54/Ku70 mutant cell line (AID 743015); also: nearly all actives have a fitted effect of over 60% in size; also: potency is read from the fitted curve at half-maximal effect
[15] = qHTS assay to identify small molecule antagonists of the androgen receptor (AR) signaling pathway - cell viability counter screen (AID 743033; also: nearly all actives have a fitted effect of over 45% in size)
[16] = qHTS assay to identify small molecule antagonists of the androgen receptor (AR) signaling pathway using the MDA cell line - cell viability counter screen (AID 743041; also: nearly all actives have a fitted effect of over 45% in size)
In short: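 Using the breast carcinoma line MDA-kb2 AR-luc, test chemicals were co-incubated with R1881 for 16 h; CellTiter-Fluor reagent, added at 15.5 h, provided a fluorescence measure of live cells.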
Tags tell the direction and shape of the fitted curve or compound fluorescence and quenching.

SMILES: Nc1nc(N)nc(Cl)n1
- outcome [1]: inactive
- Potency [2]: inactive
- outcome [3]: inactive
- outcome [4]: inactive
- outcome [5]: inactive
- Potency [6]: inactive
- Potency [7]: inactive
- Potency [8]: inactive
- Potency [9]: inactive
- Potency [10]: inactive
- Potency [11]: inactive
- Potency [12]: inactive
- Potency [13]: inactive
- Potency [14]: inactive
- Potency [15]: inactive
- Potency [16]: inactive

SMILES: COc1cnc(OC)n2nc(NS(=O)(=O)c3c(OCC(F)F)cccc3C(F)(F)F)nc12
- outcome [1]: inactive
- Potency [2]: inactive
- outcome [3]: inactive
- outcome [4]: inactive
- outcome [5]: inactive
- Potency [6]: inactive
- Potency [7]: inactive
- Potency [8]: inactive
- Potency [9]: inactive
- Potency [10]: inactive
- Potency [11]: inactive
- Potency [12]: inactive
- Potency [13]: inactive
- Potency [14]: inactive
- Potency [15]: inactive

SMILES: [O]=[Cr][O][Cr]=[O]
- outcome [1]: inactive
- Potency [2]: inactive
- outcome [3]: inactive
- outcome [4]: inactive
- outcome [5]: inactive
- Potency [6]: inactive
- Potency [7]: inactive
- Potency [8]: inactive
- Potency [9]: inactive
- Potency [10]: inactive
- Potency [11]: inactive
- Potency [12]: inactive
- Potency [13]: inactive
- Potency [14]: inactive
- Potency [15]: inactive
- Potency [16]: inactive

SMILES: CC(Cl)CCl (stereo not given)
- outcome [1]: inactive
- Potency [2]: inactive
- outcome [3]: inactive
- outcome [4]: inactive
- outcome [5]: inactive
- Potency [6]: inactive
- Potency [7]: inactive
- Potency [8]: inactive
- Potency [9]: inactive
- Potency [10]: inactive
- Potency [11]: inactive
- Potency [12]: inactive
- Potency [13]: inactive
- Potency [14]: inactive
- Potency [15]: inactive

SMILES: CNC(=O)/C=C(\C)OP(=O)(OC)OC
- outcome [1]: inactive
- Potency [2]: inactive
- outcome [3]: inactive
- outcome [4]: inactive
- outcome [5]: inactive
- Potency [6]: inactive
- Potency [7]: inactive
- Potency [8]: inactive
- Potency [9]: inactive
- Potency [10]: inactive
- Potency [11]: inactive
- Potency [12]: inactive
- Potency [13]: inactive
- Potency [14]: inactive
- Potency [15]: inactive
- Potency [16]: inactive

SMILES: CC(C)c1c(CN(C)C(C)Cc2ccccc2)n(C)n(-c2ccccc2)c1=O (stereo not given)
- fluorescence, % of fluorescein [1]: -0.0005% [at 18.6 µM]
- fluorescence, % of fluorescent control [2]: 0.024% [at 18.6 µM]
- activity change [3]: -0.0364% [at 18.6 µM]
- fluorescence, % of fluorescent control [4]: 0.362% [at 18.6 µM]
- fluorescence, % of Rose Bengal [5]: -0.353% [at 18.6 µM]
- fluorescence, % of fluorescent control [6]: -0.0993% [at 18.6 µM]
- fluorescence, % of fluorescein control [7]: -0.009% [at 18.6 µM]
- fluorescence, % of fluorescent control [8]: 0.105% [at 18.6 µM]
- Potency [9]: inactive
- Potency [10]: inactive
- Potency [11]: inactive
- Potency [12]: 6.39 µM (active)
- Potency [15]: inactive
- Potency [16]: inactive

SMILES: O=P(Cl)(Cl)Cl
- outcome [1]: inactive
- Potency [2]: inactive
- outcome [3]: inactive
- outcome [4]: inactive
- outcome [5]: inactive
- Potency [6]: inactive
- Potency [7]: inactive
- Potency [8]: inactive
- Potency [9]: inactive
- Potency [10]: inactive
- Potency [11]: inactive
- Potency [12]: inactive
- Potency [13]: inactive
- Potency [14]: inactive
- Potency [15]: inactive
- Potency [16]: inactive

SMILES: COc1ccc2c3c1O[C@H]1[C@H](O)CC[C@H]4[C@@H](C2)N(C)CC[C@@]341
- outcome [1]: inactive
- Potency [2]: inactive
- outcome [3]: inactive
- outcome [4]: inactive
- outcome [5]: inactive
- Potency [6]: inactive
- Potency [7]: inactive
- Potency [8]: inactive
- Potency [9]: inactive
- Potency [10]: inactive
- Potency [11]: inactive
- Potency [12]: inactive
- Potency [14]: inactive
- Potency [15]: inactive
- Potency [16]: inactive

SMILES: CC(Cc1ccc(O)cc1)NCC(O)c1cc(O)cc(O)c1 (stereo not given)
- outcome [1]: inactive
- Potency [2]: inactive
- outcome [3]: inactive
- outcome [4]: inactive
- outcome [5]: inactive
- Potency [6]: inactive
- Potency [7]: inactive
- Potency [8]: inactive
- Potency [9]: inactive
- Potency [10]: inactive
- Potency [11]: inactive
- Potency [12]: inactive
- Potency [13]: inactive
- Potency [14]: inactive
- Potency [15]: inactive
- Potency [16]: inactive

SMILES: ClC1=C(Cl)[C@]2(Cl)[C@@H]3[C@H]4C[C@H]([C@@H]5O[C@H]45)[C@@H]3[C@@]1(Cl)C2(Cl)Cl
- outcome [1]: inactive
- Potency [2]: inactive
- outcome [3]: inactive
- outcome [4]: inactive
- outcome [5]: inactive
- Potency [6]: inactive
- Potency [7]: inactive
- Potency [8]: inactive
- Potency [9]: inactive
- Potency [10]: inactive
- Potency [11]: inactive
- Potency [12]: 29.8 µM (active) and 27.3 µM (active)
- Potency [13]: 9.68 µM (active)
- Potency [14]: 17.2 µM (active)
- Potency [15]: inactive
- Potency [16]: inactive

SMILES: CCCCN(CCCC)C(=S)[S-].CCCCN(CCCC)C(=S)[S-].[Ni+2]
- outcome [1]: inactive
- Potency [2]: inactive
- outcome [3]: inactive
- outcome [4]: inactive
- outcome [5]: inactive
- Potency [6]: inactive
- Potency [7]: inactive
- Potency [8]: inactive
- Potency [9]: inactive
- Potency [10]: inactive
- Potency [11]: inactive
- Potency [12]: inactive
- Potency [14]: inactive
- Potency [15]: inactive
- Potency [16]: inactive

SMILES: Cc1cccc(Cc2cnc[nH]2)c1C
- outcome [1]: inactive
- Potency [2]: inactive
- outcome [3]: inactive
- outcome [4]: inactive
- outcome [5]: inactive
- Potency [6]: inactive
- Potency [7]: inactive
- Potency [8]: inactive
- Potency [9]: inactive
- Potency [10]: inactive
- Potency [11]: inactive
- Potency [14]: inactive
- Potency [15]: inactive
- Potency [16]: inactive

SMILES: CCCCN(CCCC)C(=S)S
- outcome [1]: inactive
- Potency [2]: inactive
- outcome [3]: inactive
- outcome [4]: inactive
- outcome [5]: inactive
- Potency [6]: inactive
- Potency [7]: inactive
- Potency [8]: inactive
- Potency [9]: inactive
- Potency [13]: inactive
- Potency [15]: inactive
- Potency [16]: inactive

SMILES: CCCCC(CC)COC(=O)c1ccccc1C(=O)OCC(CC)CCCC (stereo not given)
- outcome [1]: inactive
- Potency [2]: inactive
- outcome [3]: inactive
- outcome [4]: inactive
- outcome [5]: inactive
- Potency [6]: inactive
- Potency [7]: inactive
- Potency [8]: inactive
- Potency [9]: inactive
- Potency [14]: inactive
- Potency [15]: inactive

SMILES: ClCBr
- outcome [1]: inactive
- Potency [2]: inactive
- outcome [3]: inactive
- outcome [4]: inactive
- outcome [5]: inactive
- Potency [6]: inactive
- Potency [7]: inactive
- Potency [8]: inactive
- Potency [9]: inactive
- Potency [11]: inactive
- Potency [12]: inactive
- Potency [13]: inactive
- Potency [14]: inactive
- Potency [15]: inactive
- Potency [16]: inactive

SMILES: CN1CCc2cc3c(cc2C1O)OCO3 (stereo not given)
- outcome [1]: inactive
- Potency [2]: 39.8 µM (active)
- outcome [3]: inactive
- outcome [4]: inactive
- outcome [5]: inactive
- Potency [6]: 39.8 µM [fluorescent] (active)
- Potency [7]: inactive
- Potency [8]: 39.8 µM [fluorescent] (active)
- Potency [11]: inactive
- Potency [12]: inactive
- Potency [13]: inactive
- Potency [14]: inactive
- Potency [15]: inactive
